Assay outcomes (PubChem BioAssay)
DT40 TDP1 CPT: DT40-hTDP1 cell growth loss with CPT; 12% of 420,000 active; chicken DT40 Tdp1-/-;hTDP1 cells + 20 nM CPT, ATP luminescence, 48 h; Potency, µM (titrated, usually from 46.2 µM), inactives show at the highest dose activity change, negative = growth inhibition, actives largely listed as inhibitors; further: nearly all actives have a fitted effect of over 55% in size
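Cell growth measured by CellTiter-Glo luminescence after a minimum 48 h, 37 C compound exposure with 20 nM CPT in Tdp1-knockout DT40 cells stably expressing hTDP1, seeded 400/well; qHTS titration format.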
KB-3-1 cytotox: KB-3-1 parental cell cytotoxicity | Potency, µM (highest dose often 46.1 µM), hits mostly cytotoxic | AID 1347075 | 1.4% of 400,000 active | KB-3-1 viability, CellTiter-Glo ATP luminescence, 72 h; further: nearly all actives have a fitted effect of over 60% in size
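Screening of KB-3-1 cells (DMEM, 10% FBS, phenol-red free) ran from lowest to highest compound concentration; after 72 h at 37 °C viability was read luminescently and curves fitted.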
DT40 TDP1 no CPT: qHTS for Inhibitors of human tyrosyl-DNA phosphodiesterase 1 (TDP1): qHTS in cells in absence of CPT | AID 686978, 2013 | 15% of 420,000 active | DT40 Tdp1-/- hTDP1 cells, no CPT, ATP luminescence, 48 h | Potency, µM (titrated, usually from 46.2 µM), inactives show at the highest dose activity change, negative = growth inhibition, most hits filed as inhibitors; further: nearly all actives have a fitted effect of over 55% in size
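Readout: luminescence from CellTiter-Glo after 30 min in the dark at RT. Cells: DT40 Tdp1-/- with stable hTDP1, 400/well. Exposure: compounds alone, ≥48 hr, 37 °C.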
HT1080-NT tox: kills 2HG-producing HT-1080-NT fibrosarcoma cells. AID 686970. HT-1080-NT fibrosarcoma viability, CellTiter-Glo ATP luminescence, 48 h. Potency, µM (titrated, usually from 46.1 µM), without a hit: at the highest dose activity, negative = less viability, usual class: cytotoxic. 1.6% of 360,000 active;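 further: NT is the 2HG producing partner of a matched IDH1 knockdown line; 0% = DMSO-treated cells and -100% = media-only wells without cells; nearly all actives have a fitted effect of over 55% in size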
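750 cells/well, RPMI + 5% FBS; 2 h settle, compound pin-transfer, 48 h at 37 degrees C. CellTiter-Glo 10 min RT, luminescence. Normalized to DMSO and media-only wells.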
KB-V1 MDR tox: KB-V1 MDR subline cytotoxicity; Potency, µM (highest dose often 46.1 µM), usual class: cytotoxic; KB-V1 MDR cells viability, CellTiter-Glo, 72 h; AID 1347076; 3.4% of 400,000 active; further: nearly all actives have a fitted effect of over 60% in size
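KB-V1 MDR subline cells in DMEM (phenol-red free, 10% FBS) exposed to compounds in qHTS concentration series for 72 h at 37 degrees C. Viability read by CellTiter-Glo luminescence; concentration-effect curves fitted after normalization and correction.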
HT1080 IDH1KD tx: toxicity to HT-1080 IDH1 knockdown cells (counter line); Potency, µM (highest dose often 46.1 µM), for the others: top-dose activity, negative = toxicity, usual class: cytotoxic; 2% of 360,000 active; AID 686971; HT-1080 IDH1 knockdown viability, ATP luminescence, 48 h;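 further: 0% = DMSO wells and -100% = cell-free medium wells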
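% activity derives from luminescence (CellTiter-Glo), normalised to DMSO and no-cell wells. HT-1080-IDH1KD cells, 750/well, had 48 h compound exposure at 37 °C.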
* = called active by the depositor; i = inactive; ? = inconclusive; . = no result given; [ ] = dose if it differs, or a comment. Only some compounds are listed: those with a hit (about 19% of all), similar ones and a draw of the others. The call rests on the fitted dose curve; in most records, active means well fitted curve in the direction sought with a large enough effect; inconclusive means small, poorly fitted or top-dose-only effect, or another doubt; inactive means no such curve, though single readings can be large; an effect the other way counts as inactive or inconclusive. Unless noted, on the % scale 0 is the no-effect control and ±100 the full control effect; potency means the concentration at half of the fitted maximal effect.

SMILES	DT40 TDP1 CPT	KB-3-1 cytotox	DT40 TDP1 no CPT	HT1080-NT tox	KB-V1 MDR tox	HT1080 IDH1KD tx
COc1ccc(CN2C(=O)C(C)Nc3ncnc(N4CCOCC4)c32)cc1 (stereo not drawn)	?	?	?	?	18µM*	15µM*
O=C(CNC(c1ccccc1)c1ccccc1)Nc1ccccc1F	?	i	?	-9%	i	-8%
CC(=O)Nc1ccc(NC(=O)C(C)c2cccc(C(=O)c3ccccc3)c2)cc1 (stereo not drawn)	18%	i	-26%	15%	i	4%
Nc1cccc(-c2c[nH]c3ncc(-c4cccnc4)cc23)c1	8.2µM*	i	21µM*	5%	i	0%
O=C(O)c1cccc(NS(=O)(=O)c2ccc(-c3ccc(S(=O)(=O)Nc4cccc(C(=O)O)c4)cc3)cc2)c1	2%	i	-8%	-6%	i	-2%
COc1ccccc1CCNC(=O)C(C)n1nc(C)c2c(C)n(-c3ccccc3)nc2c1=O (stereo not drawn)	-24%	i	10%	-5%	i	-10%
CC1CCCN(S(=O)(=O)c2ccc([N+](=O)[O-])cc2)C1 (stereo not drawn)	-26%	i	-13%	-1%	i	-1%
Cc1cccc(C(=O)Nc2ccc(OCc3cc(=O)n4ccc(C)cc4n3)cc2)c1	-9%	i	-10%	.	i	.
O=[N+]([O-])c1cc(Br)c(Nc2ccccc2)c([N+](=O)[O-])c1	0.82µM*	?	0.92µM*	?	16µM*	3.3µM*
Oc1ccc(NCc2ccc(OCc3ccccc3)cc2)cc1	6.5µM*	?	12µM*	23µM*	i	?
O=S(=O)(c1ccccc1)c1nc(-c2ccc(Cl)cc2Cl)oc1N1CCCCCC1	23µM*	i	18µM*	.	i	.
CCN1CCN(C(c2cc3cccc(C)c3[nH]c2=O)c2nnnn2Cc2ccccc2)CC1 (stereo not drawn)	-30%	i	-21%	6%	i	2%
CCOP(=O)(OCC)C(NC(=O)Nc1ccc(Cl)cc1)C(=O)N(CC)CC (stereo not drawn)	-11%	i	?	-7%	i	0%
COc1ccccc1C(=O)NC(=S)Nc1ccc(N2CCN(C(=O)c3ccco3)CC2)cc1	?	i	15µM*	4%	i	12%
CCOC(=O)c1ccc(N2C(=O)c3n[nH]c(-c4cccs4)c3C2c2ccc(O)c(OC)c2)cc1 (stereo not drawn)	?	i	21µM*	.	i	.
O=C(NC(CC(=O)N1CCN(c2ccc([N+](=O)[O-])cc2)CC1)c1ccccc1)c1ccccc1Cl (stereo not drawn)	?	i	16µM*	-6%	i	0%
CCC(=O)N1CCCC1(C)C(=O)NCc1ccc(SC)cc1 (stereo not drawn)	-10%	i	-8%	-3%	i	2%
COC(=O)c1ccccc1Sc1ncnc2onc(C)c12	15µM*	i	?	?	i	?
Cc1nccc2[nH]c(=O)c(C(=O)NC3CCCCC3C)cc12 (stereo not drawn)	?	?	16µM*	1%	i	-2%
Cc1ccc(C)c(CN2C(=O)c3ccccc3S(=O)(=O)c3ccc(C(=O)Nc4ccccc4C(F)(F)F)cc32)c1	.	i	.	.	i	.
Cc1ccccc1NC(=O)C1CCN(S(=O)(=O)c2ccccc2)CC1	2%	.	-25%	.	.	.
O=C(NC1CCCC1)C(C1CC1)n1c(-c2ccncc2)nc2ccccc21 (stereo not drawn)	-6%	i	2%	18%	i	1%
COc1ccc(C(O)c2nc(-c3ccc(OC)c(OC)c3)cs2)cc1 (stereo not drawn)	13µM*	i	18µM*	0%	?	10%
CCOC(=O)C1=C(C)N=C2SCCC(=O)N2[C@@H]1/C=C/c1ccccc1	-12%	i	-9%	-1%	i	-5%
CC1=CC(C)(C)NC(=S)N1c1ccc(C)cc1	21µM*	i	23µM*	?	i	11µM*
SMILES	DT40 TDP1 CPT	KB-3-1 cytotox	DT40 TDP1 no CPT	HT1080-NT tox	KB-V1 MDR tox	HT1080 IDH1KD tx
Cc1noc(-c2ccccc2OCC(=O)Nc2ccccc2[N+](=O)[O-])n1	?	i	?	.	i	.
CCN(Cc1ccccc1)c1ccc(/C=N/N2CCOCC2)cc1	-4%	i	-16%	-2%	i	0%
CCC(C)NC(=O)Cn1ncc2c(C)n(Cc3ccc(F)cc3)c(C)c2c1=O (stereo not drawn)	23µM*	i	?	.	i	.
Cc1cc(C)cc(NC(=O)CN2C(=O)c3ccccc3Sc3ccc(C(=O)N4CCCC4)cc32)c1	?	i	?	.	i	.
COc1cc2nc(SCC(=O)Nc3ccc(F)cc3)n3nc(CCn4c(C)nc5ccccc54)nc3c2cc1OC	2.1µM*	i	5.2µM*	.	i	.
COC[C@H]1CCCN1[C@H]1CS(=O)(=O)N[C@@H]1COCc1ccccc1	2%	i	1%	26%	i	19%
CC1CCCC(NC(=S)NC(=O)c2ccccc2Br)C1C (stereo not drawn)	?	26µM*	?	0%	16µM*	4%
COC(=O)C1(C(=O)OC)c2ccccc2CN(S(=O)(=O)c2ccc(C)cc2)C1CC(C)=O (stereo not drawn)	6%	i	-2%	13%	i	6%
N#Cc1c(N2CCOCC2)nsc1-c1ccc(C(F)(F)F)cc1	?	i	?	-3%	i	15%
COc1ccc(-c2cc3c(=O)n(CC(=O)NCCCN4CCN(Cc5ccccc5)CC4)ncn3n2)cc1	9.2µM*	i	5.2µM*	1%	i	0%
CN(C)S(=O)(=O)N1CCC(Oc2ccc(C(=O)N3CCCCCC3)cc2)CC1	23µM*	i	13µM*	-1%	?	-15%
CC1(C(=O)Nc2ccc(Cl)c(Cl)c2)CCN1C(=O)CCC1CCCC1 (stereo not drawn)	23µM*	i	23µM*	-26%	i	3%
CC(=O)c1cccc(Nc2c3c(nc4ccccc24)CCC3)c1	2.1µM*	1.8µM*	2.1µM*	5.8µM*	i	2.6µM*
O=C(Nc1nc2ccccc2s1)c1ccccc1[N+](=O)[O-]	-19%	i	6%	-15%	i	-5%
COC(=O)[C@]12CCCCC=C1N(Cc1ccco1)C(=O)[C@H](CC(=O)N1CCOCC1)C2	-1%	i	-11%	20%	i	7%
CCC1(c2ccc(F)cc2)NC(=O)N(CC(=O)N2CCc3ccccc32)C1=O (stereo not drawn)	?	i	?	-9%[9.24 µM]	i	-16%
BrC(=C\c1ccccc1)/C=N/Nc1nc2ccccc2[nH]1	18µM*	i	?	-4%	?	?
CCc1nnc(NC(=O)CSc2nnc(-c3ccccc3OC)n2-c2ccc(C)cc2)s1	-24%	i	?	-16%	i	-18%
OC(c1cccc(CN2CCCCC2)c1)c1ncc(-c2cccc3ccccc23)[nH]1 (stereo not drawn)	?	i	?	16µM*	i	?
